Each structure is given as a SMILES string. Compounds without any hit were thinned out: in the full panel of roughly 83,000, 20% have a hit.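 Single-concentration screen, 48 h exposure, 96-well plates. Endpoint: percent growth. Below 10 = active.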 Unmarked numbers belong to inactive results. Activity calls are given as the source filed them.

The assay concerns HT29 colon. Briefly: NCI-60 one-dose screen, 48 h (100 = growth as untreated, 0 = no growth, -100 = all killed). To be noted: 10 µM unless noted.
On to `CC(=O)Nc1nc(C(=O)N2N=C(C)/C(=C/c3cccs3)C2=O)cs1`, for which the growth is 96.5%.
In the case of `CN1C(=O)[C@H]2c3c1cccc3[C@@]13NC(=O)O[C@H]1[C@H](CCC3(C)C)C2(C)C`, the growth was 100%.
For the molecule `CC(=O)C1CCC(C)=CC1=O` (centres undefined), the growth is 103%.
With `COc1cccc(-n2cc(-c3nc(Cl)c4ccccc4n3)nn2)c1`, the growth was 53.1%.
In the case of `Nc1c(C(=O)Nc2cccc(Cl)c2Cl)sc2nc3c(cc12)C(=O)CCC3`, the growth is 85.5%.
As for `COc1cc(/C=C2\CCCC3=C2NC(C)=NC3c2cc(OC)c(OC)c(OC)c2)cc(OC)c1OC` (centres undefined), the growth was 7.9% (active).
As for `O=c1[nH]c(-c2cn(-c3ccc(Cl)cc3)nn2)nc2ccccc12`, the growth is 72.3%.
Then `CC/C(=C(\c1ccc(O)cc1)c1ccc(OCCN(C)CCN(C)C(=O)CCC(=O)c2c(C)[nH]c(/C=C3\N=C(c4ccc[nH]4)C=C3OC)c2C)cc1)c1ccccc1`, with 15.5%.
Then `Cc1cc(Nc2nc(-c3ccncc3)nc3ccccc23)n[nH]1`, with 61.3%.
To `COc1cc(C2C=C(C)N=C3SC=CN32)cc(OC)c1OC` (centres undefined) belongs 110%; to `COC1=CC(c2ccc[nH]2)=N/C1=C\c1[nH]c(C)c(C(=O)CCC(=O)Oc2ccc3c(c2)CCC2C3CC[C@]3(C)[C@@H](O)CC[C@@H]23)c1C` (some centres undefined), 6.68% (active).
On to `Cc1ccc(Cn2c(-c3nonc3N)nc3ccccc32)cc1`, for which the growth is 46.3%.
Then `O=C(Nc1ccccc1)OCC1OCOC(COC(=O)Nc2ccccc2)C1OC(=O)Nc1ccccc1` (centres undefined), with 43.1%; and `CC1=CNNc2c3ncnc-3ncn21`, with 104%; and `CCN(CC)c1cc(/C=C/c2ccc(OC)c(OC)c2)nc2cc(F)c(F)cc12`, with 103%.
For `CCCCCCCCCCCCOB(OCCCCCCCCCCCC)OCCCCCCCCCCCC`, the growth is 105%.
For the molecule `c1ccn2nnnc2c1`, the growth was 98.9%.
With `Nc1c(C(=O)Nc2c(Cl)cccc2Cl)sc2nc3c(cc12)CCCCC3`, the growth was 34.1%.
With `COc1ccc(-n2c(C)cc(-c3ccccc3)c2C)cc1`, the growth is 12.4%.
`COc1cc2c(cc1OC)C1(C)N(CC2)C(=O)OC1(C)C` (centres undefined): the growth is 115%.
For the molecule `COc1ccc(/C=C/c2nc(N3CCOCC3)c3nc(Cl)c(Cl)cc3n2)cc1OC`, the growth is 97.4%.
In the case of `Cc1cccc(NC(=O)c2sc3nc4c(cc3c2N)CCCC4)c1`, the growth is 15.4%.
As for `O=C(/C=C/c1ccccc1)n1c(-c2ccc(Cl)cc2)nc2ccccc21`, the growth is -40.6% (active).
Consider `COc1cc(Cn2c(-c3nonc3N)nc3ccccc32)ccc1C`, for which the growth is 0.109% (active).
Take `Clc1ccc(-c2nc(-c3ccco3)cn3ccnc23)cc1`: the growth is 40.3%.
As to `Oc1ccc(N=Cc2ccccc2)cc1`, the growth was 105%.
Consider `CCCCCc1c(C)[nH]c(/C=c2\[nH]/c(=C3/C=c4ccccc4=N3)cc2OC)c1C`, for which the growth was -13.4% (active).
For the molecule `COc1cc2nc(Cl)nc(NCCO)c2cc1OC`, the growth is 110%.
On to `CCC1CCc2nc3sc(C(=O)Nc4ccccc4C)c(N)c3cc2C1` (centres undefined), for which the growth was 7.01% (active).
Consider `Cc1cc(Nc2nc(C(=O)Nc3ccccc3)nc3ccccc23)n[nH]1`, for which the growth is 84.7%.
Consider `c1ccc2nc(-c3ccc4ccccc4n3)ccc2c1`, for which the growth was 105%.
For `Clc1nc2ccccc2nc1CI`, the growth was 117%.
Then `Cc1cccc(NC(=O)c2sc3nc4c(cc3c2N)CCC4)c1C`, with 1.41% (active).
On to `Clc1cccc(Cl)c1Cn1c(-c2cncs2)nc2ccccc21`, for which the growth is 91.5%.
Then `Clc1ccc(/C=C/c2nc(N3CCOCC3)c3nc(Cl)c(Cl)cc3n2)cc1`, with 105%; and `Cc1cc(Nc2nc(-c3ccc(F)cc3)nc3ccccc23)n[nH]1`, with 22.5%.
For the molecule `COC(=O)[C@H]1[C@H](OC)[C@@H](OC(=O)/C=C/c2ccncc2)CC2CN3CCc4c([nH]c5cc(OC)ccc45)[C@@H]3C[C@@H]21` (some centres undefined), the growth is 68.9%.
Consider `CN(C)c1ncc(-c2ccc(C(F)(F)F)cc2)c(NC2CCCCCC2)n1`, for which the growth was 34.4%.
To `CC(=O)Nc1ccc(S(=O)(=O)N2C(=O)CCC2C(=O)Nc2ccccc2)cc1` (centres undefined) belongs 34%.
